We go through 49 compounds from PubChem BioAssay AID588855 (National Center for Advancing Translational Sciences (NCATS), 2011).

Each structure is given as a SMILES string. Out of some 410,000 compounds screened, about 5,000 (1.2%) were called active. Roughly 13% stayed inconclusive and do not appear here. The entries come from a sample that favours actives as a whole. Unmarked numbers belong to inactive results. The call rests on the fitted dose curve; in most records, active means well fitted inhibition curve with a large enough effect; inconclusive means small, poorly fitted or top-dose-only effect; inactive means no such curve, though single readings can be large or run the other way.
Potency means the concentration at half of the fitted maximal effect.

This test is described as follows: qHTS for Inhibitors of TGF-b. Further: nearly all actives have a fitted effect of over 65% in size. To be noted: HepG2 CAGA-GFP TGF-b/SMAD3 reporter, GFP fluorescence, 18 h, TGF-beta stimulated, 500 pg/mL final; series mostly up to 46.1 µM; activity, negative = inhibition: at the top concentration. From the text: TGF-b is a main component in the TGF-b signaling pathway which plays diverse roles in cellular and development pathways. TGF-b is the mediated by the transcription factors Smads. Although the Smad-dependent pathway is the primary canonical TGF-b signaling node, TGF-b1 can also activate alternative signaling pathways, including those involving MAPK (ERK, JNK and p38). This interaction may mediate or enhance Smad-dependent responses, or can exert Smad-independent effects. The complexity of this signaling cascade allows the TGF-b superfamily to perform unique, overlapping or redundant functions. We believe that targeting the TGF-beta pathway at the Smad-transcription factor level may eliminate the consequences of disrupting the entire pathway and offer specificity without affecting other signaling pathways. Smad3 is the primary transducer of TGF-b's signals and Smad3 regulates many functions attributed to TGF-b signaling. We hypothesize that Smad3 inhibitors will selectively eliminate Smad3-specific TGF-beta signals without undesired off-target effects. We aim to identify Smad3-small molecule antagonists using a quantitative high throughput screening (qHTS) approach.
A high-throughput assay was developed to screen the NIH Molecular Libraries Small Molecule Repository (MLSMR). This is a cell based assay, where TGF-b is tagged with GFP. A counterscreen is run that looks at cytotoxicity (please see summary AID).
MH087449NIH Chemical Genomics Center [NCGC]
NIH Molecular Libraries Probe Centers Network [MLPCN]
Assay Submitter (PI): Sushil Rane, National Institute of […]
Suspensions of trypsinized HEPG2 CAGA-GFP cells were dispensed into white, tissue culture-treated, solid 1536-well plates at 5uL/well (1000 cells/well final concentration) in DMEM medium supplemented with 1% FBS. Plates were incubated at 37 degrees C for 2 hours, after which 23 nL of compounds or DMSO were delivered to each well using a pin tool. One uL of recombinant TGF-beta in DMEM (1% FBS) was then dispensed (500 pg/mL final concentration), and plates were incubated at 37 degrees C for 18 hours. The plates were measured on an Acumen eX3 Explorer plate reader for GFP fluorescence (ex488/em500-530). GFP values were calculated by determining the mean GFP fluorescence of individual cells, and compiling these values for each well to determine a total well GFP signal. The %Activity was determined from the corrected fluorescence values. A titration of the known TGF-B inhibitor SB431542 was included to monitor plate performance, while unstimulated HEPG2 (-TGF-B) control wells were used to normalize %Activity of identified inhibitors; unstimulated wells corresponded to 100%Activity (full inhibition), while stimulated cell controls (+DMSO) were used to normalize 0%Activity (no inhibition).
Concentration-response curves were fitted to the signals arising from the resulting fluorescence. The concentration-effect curves were then classified based on curve quality (r2), response magnitude and degree of measured activity, and compounds were subsequently categorized based on their curve class.
In general terms: qHTS replaces the single test concentration by a dilution series.
Regarding `CCCCN(C)S(=O)(=O)c1ccc(C(=O)Nc2sc3c(c2C(N)=O)CC(C)(C)NC3(C)C)cc1`, the “activity, negative = inhibition” value was -1.07%.

Consider `COc1ccc(CNc2nc(-c3ccccc3)nn2C(=O)c2ccccc2OC)cc1`, for which the “activity, negative = inhibition” value was 6.76%.

In the case of `O=C(CCl)Nc1ccc(Sc2ccc(NC(=O)CCl)cc2)cc1`, the Potency was 10 µM (active).

In the case of `CCN(c1ncnc2c1cnn2-c1ccc(C)cc1)C1CCCCC1`, the “activity, negative = inhibition” value was 4.65%.

As for `OC(Cc1ccc2ccccc2n1)c1ccc(Cl)c(Cl)c1` (centres undefined), the “activity, negative = inhibition” value is 8.76%.

With `Cc1ccc(-c2cn3c(n2)sc2cc(C(=O)NCCCc4ccccc4)ccc23)cc1`, the “activity, negative = inhibition” value is 19.4%.

As to `CC(C)c1ccc(OCC(=O)N(Cc2ccc(N(C)C)cc2)C2CCS(=O)(=O)C2)cc1` (centres undefined), the “activity, negative = inhibition” value is -13.8%.

Consider `COc1ccc(CC(=O)NCCc2sc3nc(-c4ccc(OC)cc4)nn3c2C)cc1`, for which the “activity, negative = inhibition” value was -12%.

Consider `CCOC(=O)C1=C(c2ccccc2)N=C2SCC(=O)N2C1c1ccc(O)c(OC)c1` (centres undefined), for which the “activity, negative = inhibition” value was 2.21%.

As for `CCCCOc1ccc(CN2C(=O)C(=O)c3cc(Br)cc(C)c32)cc1OC`, the Potency was 10 µM (active).

In the case of `O=C(c1ccccc1)N1CCN(c2cc(-c3ccccc3)nc3cc(-c4cccc(Cl)c4)nn23)CC1`, the “activity, negative = inhibition” value was 8.56%.

Turning to `O=C(Nc1ccc(Cl)cc1)c1cnn2c1NC(=C1CC1)C=C2C(F)F`, the “activity, negative = inhibition” value is 6.09%.

`CCOc1ccc(NC(=O)CCc2c(C)nn(-c3ccc(N4CCCC4)nn3)c2C)cc1`: the “activity, negative = inhibition” value was -14.8%.

`CCOCCCNC(=O)c1c(NC(=O)c2nc(SC)ncc2Cl)sc2c1CCCC2`: the “activity, negative = inhibition” value is 11.6%.

Turning to `CC(=O)Nc1ccc2nc(SCCOc3cc(C)cc(C)c3)sc2c1`, the “activity, negative = inhibition” value was -6.33%.

For `O=C(CSc1cccc2cccnc12)N/N=C/c1cccnc1`, the Potency is 4.47 µM (active).

`CCc1nc2c(OCc3ccc(C(=O)OC)cc3)cccn2c1N(C)C(=O)C(C)C`: the “activity, negative = inhibition” value was -7.08%.

As to `COc1ccccc1CNC(=O)NCc1noc2ccc(C)cc12`, the “activity, negative = inhibition” value was 1.22%.

As for `COC(=O)c1ccc(C2CC(=O)Nc3cc(OC)c(OC)cc32)cc1` (centres undefined), the “activity, negative = inhibition” value is 7.58%.

As for `N#C/C=C/N1CCN(Cc2ccc3c(c2)OCO3)CC1`, the “activity, negative = inhibition” value is 1.39%.

Turning to `CSc1ccc(NC(=O)Cn2nnnc2-c2ccccc2F)cc1`, the “activity, negative = inhibition” value was -20.5%.

With `CCc1ccc(NC(=O)N2CCN(C(=O)c3nsc4ccccc34)CC2)cc1`, the “activity, negative = inhibition” value is 0%.

Regarding `CC1=C(c2ccc(C)cc2)S(=O)(=O)NC1=NCCCN1CCN(c2cc(C)ccc2C)CC1`, the Potency is 20 µM (active).

Turning to `O=C(Nc1nc2ccc(F)cc2s1)c1nc(SCc2ccccc2F)ncc1Cl`, the “activity, negative = inhibition” value is -1.74%.

With `O=C(NCc1ccc(F)cc1)c1ccc2nc(N3CCCCC3)sc2c1`, the “activity, negative = inhibition” value is -18.5%.

For `COc1ccccc1N1CCN(/N=C\C(Br)=C\c2ccccc2)CC1`, the “activity, negative = inhibition” value is -15.2%.

As to `Cc1[nH]c2ccccc2c1C(=O)C(=O)N(C)c1ccccc1`, the “activity, negative = inhibition” value is -12%.

With `CCOc1ccc(NC(=O)c2cc(S(=O)(=O)N3CCCC3)c[nH]2)cc1`, the “activity, negative = inhibition” value is -24.4%.

Consider `OCC1OC(n2cnc3c(N4CCCC4)ncnc32)C(O)C1O` (centres undefined), for which the Potency is 2.82 µM (active).

For the compound `COc1ccc(S(=O)(=O)NCCOc2ccccc2)cc1F`, the “activity, negative = inhibition” value is 16.2%.

Regarding `Cc1nn(CC(=O)N2CCN(c3cccc(C(F)(F)F)c3)CC2)c(=O)c2cc3sccc3n12`, the “activity, negative = inhibition” value is -15.7%.

Take `Cc1cccc(NC(=O)C2CCCN(C(=O)NCc3ccccc3)C2)c1C` (centres undefined): the “activity, negative = inhibition” value is -10.4%.

Regarding `CN1c2ccc(Cl)cc2-c2nc(SCC(=O)Nc3cc(F)ccc3F)ncc2S1(=O)=O`, the “activity, negative = inhibition” value was 8.76%.

For the compound `Cc1nnc(N2CCC(C(=O)Nc3ccc(F)cc3)CC2)c2nn(-c3ccc(Cl)cc3)c(C)c12`, the Potency is 10 µM (active).

On to `CCc1ccc(CNC(=O)c2cc3cc4ccc(OC)cc4nc3o2)cc1`, for which the “activity, negative = inhibition” value was 1.92%.

`C=CS(=O)c1sc(Cl)c(N2CCOCC2)c1[N+](=O)[O-]` (centres undefined): the Potency was 11.2 µM (active).

As for `COc1ccc(/C=C/c2noc(-c3ccccc3O)n2)cc1OC`, the “activity, negative = inhibition” value was -13.3%.

With `CCOc1ccc(N2CC(c3nc4ccccc4n3CCOc3ccc(OC)cc3)CC2=O)cc1` (centres undefined), the “activity, negative = inhibition” value is -16.7%.

As for `COc1ccc(OC)c(NC(=O)/C=C/c2ccc(C)o2)c1`, the “activity, negative = inhibition” value was 39.7%.

As to `COc1ccc(CCC(=O)NCc2ccc3c(c2)CCN3C(=O)c2ccc(F)cc2)cc1`, the “activity, negative = inhibition” value was 13.9%.

For `CSc1ncc(C(=O)NCc2ccccc2Cl)c(C(F)(F)F)n1`, the “activity, negative = inhibition” value was -10.3%.

As for `COCCNS(=O)(=O)c1cc(-c2nn3c(C)nnc3c3ccccc23)ccc1C`, the “activity, negative = inhibition” value was 21.7%.

As for `O=C(CC1C(=O)N(c2ccccc2)C(=O)N1CCc1cccs1)Nc1ccc(F)cc1` (centres undefined), the “activity, negative = inhibition” value is -1.13%.

As for `NC(c1csc(NC(=O)Nc2cccc(C(F)(F)F)c2)n1)C1CCCCC1` (centres undefined), the Potency was 6.31 µM (active).

Regarding `COc1cccc(CNC(=O)C(NS(=O)(=O)c2ccc3nc(C)sc3c2)C(C)C)c1` (centres undefined), the “activity, negative = inhibition” value was -0.357%.

For `CCOC(=O)N1CCC(NC(=O)c2cnn(-c3cccc(C)c3)c2C2CCN(C(=O)OC(C)(C)C)CC2)CC1`, the “activity, negative = inhibition” value is -6.58%.

As for `CCOC(=O)C1=C(N)N(c2ccc(C)cc2)C2=C(C(=O)CCC2)C1c1cccs1` (centres undefined), the Potency was 11.2 µM (active).

`CCOc1cccc(NC(=O)c2ccc(F)c(S(=O)(=O)N(CC)c3cccc(C)c3)c2)c1`: the “activity, negative = inhibition” value is -2.74%.

Turning to `Cc1ccc(NC(=O)CSc2nnc3[nH]c(=O)cc(C)n23)cc1Cl`, the “activity, negative = inhibition” value was -0.795%.
